Bioassay records deposited in PubChem by National Center for Advancing Translational Sciences (NCATS).
A selection: hits, their analogues and other compounds. The true share with any hit is near 3.1%.
Tau FP inhib: blocks human tau fibril formation measured by polarization | K18 P301L tau heparin fibrillization, Alexa594 FP, 6 h | Potency, µM (top dose mostly 57.7 µM), for the others: top-dose activity, negative = inhibition, most hits filed as inhibitors | P10636 | hit rate 0.39% among 280,000; further: nearly all actives have a fitted effect of over 55% in size
Target sequence (P10636 561-689 P618L limits assumed): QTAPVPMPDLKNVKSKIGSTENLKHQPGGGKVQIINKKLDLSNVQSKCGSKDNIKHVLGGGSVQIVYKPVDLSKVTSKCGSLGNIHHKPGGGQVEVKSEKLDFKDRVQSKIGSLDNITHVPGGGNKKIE
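Recombinant K18 P301L […], labeled with Alexa 594 at 0.24 uM over 15 uM unlabeled; heparin inducer 20 uM final; 37 C, 6 hr; FP endpoint.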
TRb SRC2 PPI: disrupts binding of human TR beta to SRC2; TRbeta-SRC2 peptide binding, fluorescence polarization; receptor liganded with 1 µM T3; Potency, µM (top dose mostly 106 µM), for inactives: at the top dose activity change, negative = inhibition, most hits filed as inhibitors; AID 1469; P10828; hit rate 0.065% among 280,000;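 further: plate controls were bound peptide for no effect and peptide without receptor for full effect; nearly all actives have a fitted effect of over 50% in size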
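Decrease in fluorescence polarization of 20 nM Texas Red SRC2 coactivator peptide flagged inhibition of its binding to 0.6 uM TRb LBD; 1 uM T3 included, incubation 5 hr, ex 555/em 632 nm.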
TexasRed fluor: Texas Red fluorescence interference in TRb-SRC2 counter-screen; hit rate 0.29% among 280,000; TRb/SRC2 Texas Red total fluorescence interference; AID 1479; Potency, µM (series often up to 106 µM), inactives show at the top dose fluorescence change, negative = quenching; active means well fitted curve in either direction with a large enough effect; inconclusive means small, poorly fitted or top-dose-only effect
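Human TRb ligand-binding domain at 0.6 uM with 20 nM Texas Red SRC2 peptide in Tris buffer containing 1 uM T3 and 5% DMSO, incubated with compound 5 h at ambient temperature. Total fluorescence (555/632 nm) calculated as parallel + 2 × perpendicular.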
Tau ThT inhib: tau fibrillization inhibition (ThT binding); P10636; recombinant tau K18 P301L, heparin-induced fibrillization, ThT fluorescence; Potency, µM (series often up to 57.4 µM), for inactives: top-dose activity, negative = inhibition, hits mostly inhibitors; hit rate 2.1% among 270,000; AID 1460; further: nearly all actives have a fitted effect of over 55% in size
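Aggregation was driven by heparin (20 uM final) acting on recombinant tau […] bearing P301L in 100 mM sodium acetate pH 7; fibrils were detected with Thioflavin T.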
RGS12 GoLoco inh: RGS12 GoLoco-Gai1 interaction inhibition; P63096; Gai1:RGS12 GoLoco peptide FP, rhodamine, 10 min; Potency, µM (series often up to 61.6 µM), for the others: at the highest dose activity, negative = inhibition, actives largely listed as inhibitors; hit rate 0.44% among 230,000; AID 880; active means well fitted inhibition curve with a large enough effect, not every such curve was filed as active; inactive means no such curve, though single readings can be large or run the other way; further: nearly all actives have a fitted effect of over 30% in size
Target sequence (P63096 whole entry, looked up): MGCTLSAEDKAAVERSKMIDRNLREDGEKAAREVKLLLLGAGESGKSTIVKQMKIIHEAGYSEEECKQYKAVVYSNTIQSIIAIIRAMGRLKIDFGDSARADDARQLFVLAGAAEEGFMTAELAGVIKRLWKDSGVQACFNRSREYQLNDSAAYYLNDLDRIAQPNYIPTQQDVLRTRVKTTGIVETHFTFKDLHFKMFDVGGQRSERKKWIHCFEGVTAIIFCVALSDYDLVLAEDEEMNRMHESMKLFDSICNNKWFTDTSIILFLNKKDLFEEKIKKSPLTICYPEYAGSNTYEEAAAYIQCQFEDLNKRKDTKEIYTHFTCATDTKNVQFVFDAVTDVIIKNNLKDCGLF
Tau fluor cs: counter-screen for tau fibril formation inhibitors | tau K18 P301L (four-repeat tau fragment) Alexa594 fluorescence, heparin fibrillization | Potency, µM (top dose mostly 57.7 µM), for inactives: top-dose activity change, negative = decrease | hit rate 0.93% among 280,000; further: nearly all actives have a fitted effect of over 55% in size
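Human K18 P301L tau (15 uM unlabeled plus 0.24 uM Alexa 594-labeled, final) in 100 mM sodium acetate pH 7 was mixed with compound and 20 uM heparin and incubated 6 hr at 37 C.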
Starred values were filed as active, the others as inactive; ? = inconclusive; / = no result given; ! = not confirmed by another sample; [ ] = another dose, or the depositor's remark. Unless noted, the call rests on the fitted dose curve; in most records, active means well fitted curve in the direction sought with a large enough effect; inconclusive means small, poorly fitted or top-dose-only effect, or another doubt; inactive means no such curve, though single readings can be large; an effect the other way counts as inactive or inconclusive. Unless noted, on the % scale 0 is the no-effect control and ±100 the full control effect; potency means the concentration at half of the fitted maximal effect.

SMILES	Tau FP inhib	TRb SRC2 PPI	TexasRed fluor	Tau ThT inhib	RGS12 GoLoco inh	Tau fluor cs
C=CC(C1=CC(=O)C(OC)=C(OC)C1=O)c1ccccc1 (centres undefined)	?	-3%	-1%	13µM*	-15%	25µM*[quencher]
CCOc1cc(/C=C2\C(=O)N(c3nc(-c4ccc(Br)cc4)cs3)N=C2c2ccccc2)ccc1O	?	20%	28µM*[quencher]	11µM*	100%	?
C/C(CC(=O)Nc1ccc(OCc2ccccc2)cc1)=N\NC(=O)C(=O)Nc1cccc(C)c1	-8%	-1%	-4%	?	7%	-21%
CSC1=NSC2=NC(=O)/C(=C\c3cccs3)C(=N)N12	12%	6%	-7%	14µM*	7%	-7%
C=CCn1c(O)c(N=O)c2cc(C)ccc21	-2%	1%	-1%	?	2%	-11%
CCCCN(CCCNC(=O)c1cc(Nc2cccc(SC)c2)nc2ccccc12)Cc1ccccc1	?	-4%	-1%	?	/	1.8µM*[quencher]
O=C1CC(N(CCc2ccccc2)C(=S)Nc2ccccc2)C(=O)N1c1ccc(Br)cc1 (centres undefined)	7.9µM*	0%	3%	?	3%	?
CN1/C(=C\P(=O)(N(C)C)N(C)C)C(C)(C)c2ccccc21	?	26%	?	32µM*	226%	?
Cc1cc(C)nc(/N=c2/ssnc2Cl)c1	8.9µM*	3%	-2%	4µM*	-14%	-21%
CC(C)[N+](C)(C)CC#CC(O)(c1ccccc1)c1ccccc1	9%[11.6 µM]	-9%	-7%	/	3.2µM*	-35%[11.6 µM]
Oc1cccc(C(=S)N2CCCCC2)c1	?	-6%	-1%	?	5%	-4%
CNC(=O)Nc1ccccc1C(=O)Nc1ccccc1	3%	-2%	0%	-5%	0%	-2%
COc1ccccc1N1C(=O)C(Cl)=C(Nc2ccccc2O)C1=O	28µM*	-11%	-3%	13µM*	52%	?
COc1ccc(Nc2nc(N)c([N+](=O)[O-])c(N3CCOCC3)n2)cc1	10%	-4%	-4%	?	6%	?
Cc1ccc2c(c1)nnn2C1CCN(CC(=O)N2CCN(c3ccc(F)cc3)CC2)CC1	3%	-2%	-7%	?	1%	-10%
Nc1c(C(=O)N/N=C/c2cccnc2)oc2nc(-c3ccco3)cc(-c3ccco3)c12	?	-1%	-3%	16µM*	17%	?
Cc1ccc2c(c1)C(=O)C(=O)N2Cc1ccc(OC(C)C)cc1	-3%	8%	-1%	?	/	-19%
CC(C)c1ccccc1NC(=O)COC(=O)c1ccc(Cl)c(S(=O)(=O)N2CCCCCC2)c1	-10%	2%	-1%	-2%	-6%	-12%
CSc1ncc(CN2CCc3c([nH]c4ccccc34)C2c2cccc(C)n2)cn1 (centres undefined)	8%	0%	-3%	?	10%	-23%
NS(=O)(=O)c1ccc(O)c(NC(=O)c2ccc([N+](=O)[O-])o2)c1	18µM*	-8%	0%	25µM*	-27%	-18%
O=C(CSc1nc2ccccc2[nH]1)N=Nc1c(O)[nH]c2ccccc12	-13%	-17%	-3%	14µM*	25%	?
CCCn1c(/N=C/c2c[nH]c3ccccc23)nc2ccccc21	?	2%	3%	-7%	13%	?
CCOc1ccc(S(=O)(=O)NCCc2c(C)[nH]c3c(Cl)cccc23)cc1C	7%	-2%	2%	-16%	/	10µM*[quencher]
Cc1ccsc1C=Nc1ccc(O)cc1	11µM*	32µM*	-9%	3.5µM*	-38%	?
COc1ccc(C(=O)C(C)Oc2cccc(NC(=O)c3cccc([N+](=O)[O-])c3)c2)cc1 (centres undefined)	-3%	3%	-1%	-11%	9%	3.5µM*[quencher]
SMILES	Tau FP inhib	TRb SRC2 PPI	TexasRed fluor	Tau ThT inhib	RGS12 GoLoco inh	Tau fluor cs
O=C(/C=C/c1cccc([N+](=O)[O-])c1)NC(=S)Nc1ccccc1C(=O)O	?	-7%	-3%	18µM*	5%	-29%
CCOC(=O)N1CCN(c2cc(NCCC(=O)O)c3c4c(onc24)-c2ccccc2C3=O)CC1	32µM*	28µM*	13µM*[fluorescent]	11µM*	142%	?
Oc1ccc2oc3c(c2c1C=NCc1ccncc1)CCCC3	?	2%	-1%	16µM*	4%	?
O=S(=O)(Nc1ccc2nc(-c3ccc(Br)o3)[nH]c2c1)c1ccccc1	-1%	-6%	-5%	-17%	3%	-27%
CC1CCN(C(=O)Cn2nnc(-c3cccs3)n2)CC1	-2%	1%	1%	-7%	1%	-10%
CC(C)(C)NS(=O)(=O)c1ccc2nc(NC(=O)Cc3cccs3)sc2c1	8%	-5%	1%	3%	8%	-22%
CN(C(=O)COC(=O)/C=C/c1ccc2ccccc2n1)C1CCS(=O)(=O)C1 (centres undefined)	-5%	-9%	-5%	?	2%	-14%
Cc1cccc(OCCNc2cc(N3CCN(CCO)CC3)ccc2[N+](=O)[O-])c1	-10%	-1%	-4%	28µM*	/	?
CCN1C(=O)/C(=C2/C(=O)N3c4c(cc(OC(C)=O)cc42)C(C)=CC3(C)C)SC1=S	22%	3%	-3%	?	6%	?
N#C/C(=C/c1ccc(N2CCOCC2)o1)c1nc2ccccc2[nH]1	-5%	-14%	?	7.9µM*	315%	?
CSCC[C@H](NC(=O)[C@H](CC(C)C)N1CCC(NC(=O)[C@@H](NC(=O)[C@H](Cc2ccccc2)NC(=O)[C@H](CO)NC(=O)[C@H](CC(=O)O)NC(=O)[C@@H](N)CCCCN)C(C)C)C1=O)C(N)=O (some centres undefined)	/	8%	-11%	/	/	/
CC(C)NC(=O)c1ccc(-n2c(-c3ccccc3)cc3c2CCCC3)cc1	?	-1%	-16%	0%	/	-16%
O=c1cc(-c2ccc(O)cc2)oc2cc(O)cc(O)c12	?	?	?	16µM*	18µM*!	?
Nc1cc(-c2ccc(OC(F)(F)F)cc2)nn1-c1ccc(Cl)c(Cl)c1	?	-4%	-6%	20µM*	17%	13µM*[quencher]
